Laboratory results from PubChem BioAssay (NCI).
About 83,000 compounds went through this panel and 20% of them were active in at least one assay; those are over-represented in the sample as a whole.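 Note: values are percent growth. 100 is the growth of untreated cells, values between 100 and 0 indicate rising inhibition; between -100 and 0 indicates cell death.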 Calls of active or inactive are those of the source. The calls were made as follows: active = growth percent below 10; inactive = the rest.

How the values were obtained:
Assay in all cases: NCI-60 one-dose screen, 48 h (100 = growth as untreated, 0 = no growth, -100 = all killed)
SR leukemia = test system: SR leukemia
RPMI-8226 leukemia = test system: RPMI-8226 leukemia
OVCAR-8 ovarian = test system: OVCAR-8 ovarian
OVCAR-5 ovarian = test system: OVCAR-5 ovarian
OVCAR-4 ovarian = test system: OVCAR-4 ovarian
SK-OV-3 ovarian = test system: SK-OV-3 ovarian
OVCAR-3 ovarian = test system: OVCAR-3 ovarian
HS 578T breast = test system: HS 578T breast
NCI/ADR-RES ovarian = test system: NCI/ADR-RES ovarian
IGROV1 ovarian = test system: IGROV1 ovarian

Measured: growth

CN(C)CCNc1ncc(F)c(-c2cnc3cc(-c4cnn(C)c4)ccn23)n1
active: SR leukemia; 30 µM 5.34%
inactive: SR leukemia; 0.005 µM 99.9% | RPMI-8226 leukemia; 10 µM unless noted 98.3% [0.005 µM] | OVCAR-8 ovarian; 0.005 µM 99.9% | OVCAR-8 ovarian; 30 µM 54.3% | OVCAR-5 ovarian; 0.005 µM 99.7% | OVCAR-5 ovarian; 30 µM 64.5% | OVCAR-4 ovarian; 0.005 µM 105% | OVCAR-4 ovarian; 30 µM 38.6% | SK-OV-3 ovarian; 10 µM unless noted 21% [30 µM] | OVCAR-3 ovarian; 0.005 µM 109% | OVCAR-3 ovarian; 30 µM 75.3% | HS 578T breast; 0.005 µM 101% | HS 578T breast; 30 µM 60% | NCI/ADR-RES ovarian; 0.005 µM 101% | NCI/ADR-RES ovarian; 30 µM 62.3%

CC(=O)/C=C/c1ccc(N(C)Cc2ccc(C(C)(C)C)cc2)cc1
inactive: SR leukemia; 10 µM 80.4% | RPMI-8226 leukemia; 10 µM 78.2% | OVCAR-8 ovarian; 10 µM 92.4% | OVCAR-5 ovarian; 10 µM 102% | OVCAR-4 ovarian; 10 µM 85.2% | SK-OV-3 ovarian; 10 µM 98.4% | IGROV1 ovarian; 10 µM 99% | OVCAR-3 ovarian; 10 µM 101% | HS 578T breast; 10 µM 87.1% | NCI/ADR-RES ovarian; 10 µM 86.1%
active: SR leukemia; 100 µM -29.5% | RPMI-8226 leukemia; 100 µM -49.8% | OVCAR-8 ovarian; 100 µM -54.8% | OVCAR-5 ovarian; 100 µM -72% | OVCAR-4 ovarian; 100 µM -68.9% | SK-OV-3 ovarian; 100 µM -29.8% | IGROV1 ovarian; 100 µM 1.66% | OVCAR-3 ovarian; 100 µM -93.2% | HS 578T breast; 100 µM -33.3% | NCI/ADR-RES ovarian; 100 µM -60.1%

Cc1ccc(-c2nc3nc(-c4ccc(F)cc4)nc(N4CCCNCC4)c3o2)cc1
active: SR leukemia; 10 µM unless noted -37.3% | RPMI-8226 leukemia; 10 µM unless noted -62.4% | OVCAR-8 ovarian; 10 µM unless noted -74.8% | OVCAR-5 ovarian; 10 µM unless noted -97.3% | OVCAR-4 ovarian; 10 µM unless noted -89% | SK-OV-3 ovarian; 10 µM unless noted -88.8% | IGROV1 ovarian; 10 µM unless noted -88.3% | OVCAR-3 ovarian; 10 µM unless noted -96% | HS 578T breast; 10 µM unless noted -75.9% | NCI/ADR-RES ovarian; 10 µM unless noted -77.7%

COc1ccc(-c2ccc(-c3ccc(C(=N)N)cn3)o2)cc1Cl
active: SR leukemia; 10 µM unless noted -28.3% | RPMI-8226 leukemia; 10 µM unless noted -35.5% | OVCAR-3 ovarian; 10 µM unless noted -13.2%
inactive: OVCAR-8 ovarian; 10 µM unless noted 12.3% | OVCAR-5 ovarian; 10 µM unless noted 68.6% | OVCAR-4 ovarian; 10 µM unless noted 38.8% | SK-OV-3 ovarian; 10 µM unless noted 84.8% | IGROV1 ovarian; 10 µM unless noted 68.7% | HS 578T breast; 10 µM unless noted 59.1% | NCI/ADR-RES ovarian; 10 µM unless noted 82.8%

CN(Cc1ccccc1)c1nc(Cl)c(C2CC(c3ccc4c(c3)OCO4)=NN2c2cc(Cl)cc(Cl)c2)s1 (centres undefined)
inactive: SR leukemia; 10 µM unless noted 98.6% | RPMI-8226 leukemia; 10 µM unless noted 83.7% | OVCAR-8 ovarian; 10 µM unless noted 105% | OVCAR-5 ovarian; 10 µM unless noted 106% | OVCAR-4 ovarian; 10 µM unless noted 90.1% | SK-OV-3 ovarian; 10 µM unless noted 92.9% | IGROV1 ovarian; 10 µM unless noted 95.3% | OVCAR-3 ovarian; 10 µM unless noted 103% | HS 578T breast; 10 µM unless noted 96.5% | NCI/ADR-RES ovarian; 10 µM unless noted 104%

CCN(c1cc(-c2ccc(CN3CCC(/C=C/S(=O)(=O)c4ccccc4)CC3)cc2)cc(C(=O)NCc2c(C)cc(C)[nH]c2=O)c1C)C1CCOCC1
inactive: SR leukemia; 10 µM unless noted 17.9% | RPMI-8226 leukemia; 10 µM unless noted 19.2% | OVCAR-8 ovarian; 10 µM unless noted 75% | OVCAR-5 ovarian; 10 µM unless noted 90.3% | OVCAR-4 ovarian; 10 µM unless noted 73% | SK-OV-3 ovarian; 10 µM unless noted 86.2% | IGROV1 ovarian; 10 µM unless noted 53.7% | OVCAR-3 ovarian; 10 µM unless noted 77.3% | HS 578T breast; 10 µM unless noted 62.2% | NCI/ADR-RES ovarian; 10 µM unless noted 73.7%

CCN(Cc1ccccc1)c1ccc(/C=C2\COc3ccccc3C2=O)cc1
inactive: SR leukemia; 10 µM 67.5% | RPMI-8226 leukemia; 10 µM 110% | RPMI-8226 leukemia; 100 µM 20.5% | OVCAR-8 ovarian; 10 µM 95.3% | OVCAR-8 ovarian; 100 µM 47.6% | OVCAR-5 ovarian; 10 µM 101% | OVCAR-5 ovarian; 100 µM 98.7% | OVCAR-4 ovarian; 10 µM 102% | OVCAR-4 ovarian; 100 µM 52.1% | SK-OV-3 ovarian; 10 µM 89.4% | SK-OV-3 ovarian; 100 µM 65.2% | IGROV1 ovarian; 10 µM 99.1% | IGROV1 ovarian; 100 µM 40.2% | OVCAR-3 ovarian; 10 µM 108% | OVCAR-3 ovarian; 100 µM 19.1% | HS 578T breast; 10 µM 96% | HS 578T breast; 100 µM 59.4% | NCI/ADR-RES ovarian; 10 µM 101% | NCI/ADR-RES ovarian; 100 µM 23.4%
active: SR leukemia; 100 µM 7.93%

CCCCn1c(C(=O)c2c[nH]c3ccccc23)n[nH]c1=S
inactive: SR leukemia; 10 µM unless noted 91.7% | RPMI-8226 leukemia; 10 µM unless noted 78.7% | OVCAR-8 ovarian; 10 µM unless noted 93.1% | OVCAR-5 ovarian; 10 µM unless noted 133% | OVCAR-4 ovarian; 10 µM unless noted 92.4% | SK-OV-3 ovarian; 10 µM unless noted 88.4% | IGROV1 ovarian; 10 µM unless noted 87.7% | OVCAR-3 ovarian; 10 µM unless noted 106% | HS 578T breast; 10 µM unless noted 91% | NCI/ADR-RES ovarian; 10 µM unless noted 107%

COc1ccc(C(=O)/C=C/c2ccc(OCc3ccc(Cl)cc3)cc2)cc1OC
active: OVCAR-8 ovarian; 100 µM -8.35% | OVCAR-4 ovarian; 100 µM -4.25% | SK-OV-3 ovarian; 100 µM 7.5% | IGROV1 ovarian; 100 µM 4.98% | OVCAR-3 ovarian; 100 µM -45.2% | NCI/ADR-RES ovarian; 100 µM 0.0169%
inactive: SR leukemia; 10 µM 78.2% | SR leukemia; 100 µM 43.8% | RPMI-8226 leukemia; 10 µM 88.5% | RPMI-8226 leukemia; 100 µM 55.8% | OVCAR-8 ovarian; 10 µM 92% | OVCAR-5 ovarian; 10 µM 103% | OVCAR-5 ovarian; 100 µM 135% | OVCAR-4 ovarian; 10 µM 86% | SK-OV-3 ovarian; 10 µM 120% | IGROV1 ovarian; 10 µM 105% | OVCAR-3 ovarian; 10 µM 104% | NCI/ADR-RES ovarian; 10 µM 91.5%

O=C1CCCCN1CCCCC#Cc1cccc(C#Cc2cccnc2)c1
active: SR leukemia; 10 µM unless noted -46.3%
inactive: RPMI-8226 leukemia; 10 µM unless noted 49.7% | OVCAR-8 ovarian; 10 µM unless noted 89.2% | OVCAR-5 ovarian; 10 µM unless noted 101% | OVCAR-4 ovarian; 10 µM unless noted 93.8% | SK-OV-3 ovarian; 10 µM unless noted 109% | IGROV1 ovarian; 10 µM unless noted 79.4% | OVCAR-3 ovarian; 10 µM unless noted 89.7% | HS 578T breast; 10 µM unless noted 88% | NCI/ADR-RES ovarian; 10 µM unless noted 72.7%
